Measurements as given in the supplement of paper PMC10849652.
About 8,800 targets were measured; listed, in parts, are those with a hit and a random draw of the rest. About 0.5% of all pairs of compound and target were hits.

How the values were obtained:
Assay in all cases: log2 fold change, soluble protein after heating vs DMSO (PISA); higher = thermal stabilisation; K562 lysate, 10 uM; active = over 0.2 and 3.5 SD of the protein, either way, in both replicates (recomputed)
lapatinib = compound: CS(=O)(=O)CCNCc1ccc(-c2ccc3ncnc(Nc4ccc(OCc5cccc(F)c5)c(Cl)c4)c3c2)o1 [lapatinib]
Summary of the method: (§1)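 K562 pellets were dounce-homogenised in PBS pH 7.4 containing 1 mM MgCl2, and the crude extract, at 1 mg/mL protein, was exposed to 10 μM compound for 30 min. Aliquots were heated for 3 min across 48°C-58°C, pooled, brought to 0.5% NP-40 at 4°C and spun at 21,000xg for 90 min, with the supernatant taken as soluble protein. TMTpro 16plex LC-MS/MS with equalised channel sums quantified that protein. Values are log-two fold changes in thermal stability relative to solvent controls, taken from duplicates.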

pictilisib = compound: CS(=O)(=O)N1CCN(Cc2cc3nc(-c4cccc5[nH]ncc45)nc(N4CCOCC4)c3s2)CC1 [pictilisib]
Summary of the method: as §1

crizotinib = compound: C[C@@H](Oc1cc(-c2cnn(C3CCNCC3)c2)cnc1N)c1c(Cl)ccc(F)c1Cl [crizotinib]
Summary of the method: as §1

[1] = compound: C[C@H](C1=CC=C(C=C1)C(=O)NC2=C3C=CNC3=NC=C2)N
Summary of the method: as §1

duvelisib = compound: C[C@H](Nc1ncnc2nc[nH]c12)c1cc2cccc(Cl)c2c(=O)n1-c1ccccc1 [duvelisib]
Summary of the method: as §1

gandotinib = compound: Cc1cc(Nc2cc(CN3CCOCC3)c3nc(C)c(Cc4ccc(Cl)cc4F)n3n2)n[nH]1 [gandotinib]
Summary of the method: as §1

tozasertib = compound: Cc1cc(Nc2cc(N3CCN(C)CC3)nc(Sc3ccc(NC(=O)C4CC4)cc3)n2)n[nH]1 [tozasertib]
Summary of the method: as §1

doramapimod = compound: Cc1ccc(-n2nc(C(C)(C)C)cc2NC(=O)Nc2ccc(OCCN3CCOCC3)c3ccccc23)cc1 [doramapimod]
Summary of the method: as §1

bafetinib = compound: Cc1ccc(NC(=O)c2ccc(CN3CC[C@H](N(C)C)C3)c(C(F)(F)F)c2)cc1Nc1nccc(-c2cncnc2)n1 [bafetinib]
Summary of the method: as §1

[2] = compound: Cc1cccc(CC(=O)N2CCc3c2ccc(-c2cn(C)c4ncnc(N)c24)c3F)n1
Summary of the method: as §1

nilotinib = compound: Cc1cn(-c2cc(NC(=O)c3ccc(C)c(Nc4nccc(-c5cccnc5)n4)c3)cc(C(F)(F)F)c2)cn1 [nilotinib]
Summary of the method: as §1

[3] = compound: Cc1nc(Nc2n[nH]c3c2CN(C(=O)N[C@H](CN(C)C)c2ccccc2)C3(C)C)c2sccc2n1
Summary of the method: as §1

dasatinib = compound: Cc1nc(Nc2ncc(C(=O)Nc3c(C)cccc3Cl)s2)cc(N2CCN(CCO)CC2)n1 [dasatinib]
Summary of the method: as §1

[4] = compound: Cc1ncc(-c2ccnc(Nc3ccc(S(C)(=O)=O)cc3)n2)n1C(C)C
Summary of the method: as §1

[5] = compound: Cn1cc(-c2ccc3c(c2)CCN3C(=O)Cc2cccc(C(F)(F)F)c2)c2c(N)ncnc21
Summary of the method: as §1

quisinostat = compound: Cn1cc(CNCC2CCN(c3ncc(C(=O)NO)cn3)CC2)c2ccccc21 [quisinostat]
Summary of the method: as §1

tipifarnib = compound: Cn1cncc1[C@@](N)(c1ccc(Cl)cc1)c1ccc2c(c1)c(-c1cccc(Cl)c1)cc(=O)n2C [tipifarnib]
Summary of the method: as §1

[6] = compound: NC(=O)Nc1cc(-c2cccc(F)c2)sc1C(=O)N[C@H]1CCCNC1
Summary of the method: as §1

[7] = compound: NC(=O)c1cnc(N[C@@H]2CCCC[C@@H]2N)nc1Nc1cccc(-n2nccn2)c1
Summary of the method: as §1

[8] = compound: NC1(c2ccc(-c3nc4ccn5c(=O)[nH]nc5c4cc3-c3ccccc3)cc2)CCC1
Summary of the method: as §1

Measured: log2 fold change

ZMYM4 (UniProt Q5VZL5)
inactive: lapatinib -0.022 | pictilisib 0.037 | crizotinib -0.009 | [1] -0.07 | duvelisib -0.007 | gandotinib 0.004 | tozasertib 0.028 | doramapimod 0.031 | bafetinib 0.008 | [2] 0.042 | nilotinib -0.016 | [3] 0.003 | dasatinib -0.001 | [4] -0.005 | [5] -0.061 | quisinostat -0.028 | tipifarnib -0.051 | [6] 0.067 | [7] 0.021 | [8] -0.003

ZFYVE19 (UniProt Q96K21)
Chain of UniProt Q96K21 (Q96K21 whole entry, looked up): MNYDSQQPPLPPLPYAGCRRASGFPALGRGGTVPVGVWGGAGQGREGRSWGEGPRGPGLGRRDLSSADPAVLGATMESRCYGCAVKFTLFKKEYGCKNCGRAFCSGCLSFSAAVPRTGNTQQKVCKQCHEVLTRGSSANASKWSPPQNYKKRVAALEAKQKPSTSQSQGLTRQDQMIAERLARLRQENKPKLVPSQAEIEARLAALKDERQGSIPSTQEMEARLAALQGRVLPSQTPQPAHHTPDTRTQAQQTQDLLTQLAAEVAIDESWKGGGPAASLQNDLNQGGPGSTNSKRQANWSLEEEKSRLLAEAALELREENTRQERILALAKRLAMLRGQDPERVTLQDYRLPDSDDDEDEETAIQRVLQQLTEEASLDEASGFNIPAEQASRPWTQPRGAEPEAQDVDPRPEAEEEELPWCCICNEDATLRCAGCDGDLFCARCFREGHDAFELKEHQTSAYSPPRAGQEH
inactive: lapatinib 0.042 | pictilisib 0.017 | crizotinib 0.007 | [1] -0.125 | duvelisib -0.005 | gandotinib 0.085 | tozasertib 0.046 | doramapimod -0.029 | bafetinib 0 | [2] 0.149 | nilotinib 0.014 | [3] -0.001 | dasatinib 0.007 | [4] 0.053 | [5] -0.041 | quisinostat -0.01 | tipifarnib 0.006 | [6] -0.003 | [7] 0.014 | [8] 0.003

UQCC2 (UniProt Q9BRT2)
Chain of UniProt Q9BRT2 (Q9BRT2 whole entry, looked up): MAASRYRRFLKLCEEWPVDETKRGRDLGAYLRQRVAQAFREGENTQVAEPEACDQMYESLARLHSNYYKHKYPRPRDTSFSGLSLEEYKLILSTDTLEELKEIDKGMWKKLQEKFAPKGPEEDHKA
inactive: lapatinib 0.007 | pictilisib 0.009 | crizotinib 0.036 | [1] 0.158 | duvelisib 0.026 | gandotinib -0.091 | tozasertib -0.015 | doramapimod 0.014 | bafetinib 0.001 | [2] -0.093 | nilotinib -0.018 | [3] -0.006 | dasatinib 0.002 | [4] 0.012 | [5] -0.001 | quisinostat 0 | tipifarnib 0.058 | [6] -0.076 | [7] -0.005 | [8] 0.018

VPS37B (UniProt Q9H9H4)
Chain of UniProt Q9H9H4 (Q9H9H4 whole entry, looked up): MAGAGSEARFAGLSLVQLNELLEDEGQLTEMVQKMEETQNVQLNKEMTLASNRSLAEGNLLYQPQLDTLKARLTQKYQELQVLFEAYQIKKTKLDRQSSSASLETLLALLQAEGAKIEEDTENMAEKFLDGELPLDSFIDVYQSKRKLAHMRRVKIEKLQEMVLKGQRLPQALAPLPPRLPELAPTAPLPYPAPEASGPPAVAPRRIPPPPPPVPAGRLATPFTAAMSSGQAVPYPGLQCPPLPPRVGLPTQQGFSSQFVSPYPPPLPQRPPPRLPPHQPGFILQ
inactive: lapatinib 0.016 | pictilisib -0.053 | crizotinib 0.017 | [1] 0.034 | duvelisib -0.009 | gandotinib -0.028 | tozasertib 0.021 | doramapimod 0.006 | bafetinib -0.034 | [2] -0.04 | nilotinib 0.025 | [3] -0.078 | dasatinib -0.024 | [4] 0.046 | [5] -0.01 | quisinostat -0.05 | tipifarnib -0.002 | [6] -0.024 | [7] -0.005 | [8] 0

UTP18 (UniProt Q9Y5J1)
inactive: lapatinib 0.032 | pictilisib 0.125 | crizotinib -0.05 | [1] 0.097 | duvelisib -0.065 | gandotinib -0.055 | tozasertib 0.074 | doramapimod -0.025 | bafetinib -0.084 | [2] -0.038 | nilotinib 0.059 | [3] -0.009 | dasatinib 0.005 | [4] -0.179 | [5] -0.03 | quisinostat -0.034 | tipifarnib -0.002 | [6] 0.058 | [7] -0.016 | [8] 0.074

USP34 (UniProt Q70CQ2)
inactive: lapatinib -0.002 | pictilisib -0.008 | crizotinib -0.094 | [1] 0.03 | duvelisib 0.004 | gandotinib -0.122 | tozasertib 0.011 | doramapimod 0.01 | bafetinib -0.041 | [2] 0.018 | nilotinib -0.018 | [3] -0.002 | dasatinib -0.042 | [4] -0.018 | [5] 0.023 | quisinostat -0.041 | tipifarnib 0.021 | [6] 0.074 | [7] 0.018 | [8] 0

ZNF609 (UniProt O15014)
inactive: lapatinib 0.023 | pictilisib -0.054 | crizotinib 0.026 | [1] -0.028 | duvelisib -0.042 | gandotinib 0.16 | tozasertib 0.024 | doramapimod -0.064 | bafetinib -0.111 | [2] 0.187 | nilotinib -0.14 | [3] -0.023 | dasatinib -0.014 | [4] 0.001 | [5] -0.044 | quisinostat -0.006 | tipifarnib 0.01 | [6] 0.061 | [7] -0.015 | [8] 0.003

USP16 (UniProt Q9Y5T5)
inactive: lapatinib 0.003 | pictilisib -0.049 | crizotinib -0.018 | [1] 0.003 | duvelisib 0.049 | gandotinib -0.039 | tozasertib 0.006 | doramapimod -0.017 | bafetinib -0.037 | [2] 0.035 | nilotinib 0.016 | [3] 0.005 | dasatinib 0.053 | [4] 0.014 | [5] 0.041 | quisinostat -0.014 | tipifarnib 0.016 | [6] 0.011 | [7] 0.023 | [8] 0.012

VRK2 (UniProt Q86Y07)
active: [1] 0.353
inactive: lapatinib 0.03 | pictilisib 0.002 | crizotinib -0.069 | duvelisib -0.016 | gandotinib -0.04 | tozasertib -0.026 | doramapimod -0.063 | bafetinib -0.03 | [2] 0.03 | nilotinib 0.048 | [3] 0.219 | dasatinib 0.185 | [4] 0.017 | [5] 0.17 | quisinostat -0.044 | tipifarnib -0.018 | [6] 0.026 | [7] -0.003 | [8] -0.006

WAC (UniProt Q9BTA9)
inactive: lapatinib 0.005 | pictilisib -0.04 | crizotinib 0.018 | [1] 0 | duvelisib -0.005 | gandotinib -0.014 | tozasertib 0.004 | doramapimod -0.031 | bafetinib -0.057 | [2] 0.043 | nilotinib -0.012 | [3] -0.001 | dasatinib -0.038 | [4] -0.019 | [5] 0.002 | quisinostat -0.029 | tipifarnib 0 | [6] 0.019 | [7] -0.01 | [8] 0.004

WDR3 (UniProt Q9UNX4)
Chain of UniProt Q9UNX4 (Q9UNX4 whole entry, looked up): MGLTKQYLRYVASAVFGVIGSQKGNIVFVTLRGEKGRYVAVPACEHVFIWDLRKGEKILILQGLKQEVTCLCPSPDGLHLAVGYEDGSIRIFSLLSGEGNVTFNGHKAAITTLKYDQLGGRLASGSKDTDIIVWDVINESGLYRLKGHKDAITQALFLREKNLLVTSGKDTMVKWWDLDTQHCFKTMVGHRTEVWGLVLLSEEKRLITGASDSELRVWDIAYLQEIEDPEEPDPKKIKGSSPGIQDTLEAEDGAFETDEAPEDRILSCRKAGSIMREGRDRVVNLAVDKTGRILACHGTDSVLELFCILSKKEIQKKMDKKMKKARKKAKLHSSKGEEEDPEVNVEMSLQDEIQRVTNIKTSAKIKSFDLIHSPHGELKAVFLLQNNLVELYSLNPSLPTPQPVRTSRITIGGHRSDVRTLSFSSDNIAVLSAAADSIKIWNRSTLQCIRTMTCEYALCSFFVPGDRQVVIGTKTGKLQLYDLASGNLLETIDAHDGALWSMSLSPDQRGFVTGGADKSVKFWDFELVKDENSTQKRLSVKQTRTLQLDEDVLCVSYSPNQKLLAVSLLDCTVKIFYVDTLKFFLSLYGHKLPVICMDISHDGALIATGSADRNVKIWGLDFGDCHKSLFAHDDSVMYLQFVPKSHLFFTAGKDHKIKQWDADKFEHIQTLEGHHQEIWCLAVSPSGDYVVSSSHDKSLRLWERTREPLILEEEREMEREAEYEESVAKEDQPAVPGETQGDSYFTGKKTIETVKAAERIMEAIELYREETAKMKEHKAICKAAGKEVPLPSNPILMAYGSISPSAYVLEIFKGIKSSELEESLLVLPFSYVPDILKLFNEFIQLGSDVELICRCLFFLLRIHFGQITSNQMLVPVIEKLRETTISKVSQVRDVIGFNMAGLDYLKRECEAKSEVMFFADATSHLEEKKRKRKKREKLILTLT
inactive: lapatinib -0.012 | pictilisib -0.113 | crizotinib -0.003 | [1] -0.054 | duvelisib 0.008 | gandotinib -0.022 | tozasertib 0.003 | doramapimod 0.01 | bafetinib -0.083 | [2] 0.14 | nilotinib 0.055 | [3] 0.001 | dasatinib -0.069 | [4] -0.016 | [5] 0.027 | quisinostat 0.044 | tipifarnib -0.003 | [6] 0.021 | [7] 0.023 | [8] 0.009

YLPM1 (UniProt P49750)
Chain of UniProt P49750 (P49750 whole entry, looked up): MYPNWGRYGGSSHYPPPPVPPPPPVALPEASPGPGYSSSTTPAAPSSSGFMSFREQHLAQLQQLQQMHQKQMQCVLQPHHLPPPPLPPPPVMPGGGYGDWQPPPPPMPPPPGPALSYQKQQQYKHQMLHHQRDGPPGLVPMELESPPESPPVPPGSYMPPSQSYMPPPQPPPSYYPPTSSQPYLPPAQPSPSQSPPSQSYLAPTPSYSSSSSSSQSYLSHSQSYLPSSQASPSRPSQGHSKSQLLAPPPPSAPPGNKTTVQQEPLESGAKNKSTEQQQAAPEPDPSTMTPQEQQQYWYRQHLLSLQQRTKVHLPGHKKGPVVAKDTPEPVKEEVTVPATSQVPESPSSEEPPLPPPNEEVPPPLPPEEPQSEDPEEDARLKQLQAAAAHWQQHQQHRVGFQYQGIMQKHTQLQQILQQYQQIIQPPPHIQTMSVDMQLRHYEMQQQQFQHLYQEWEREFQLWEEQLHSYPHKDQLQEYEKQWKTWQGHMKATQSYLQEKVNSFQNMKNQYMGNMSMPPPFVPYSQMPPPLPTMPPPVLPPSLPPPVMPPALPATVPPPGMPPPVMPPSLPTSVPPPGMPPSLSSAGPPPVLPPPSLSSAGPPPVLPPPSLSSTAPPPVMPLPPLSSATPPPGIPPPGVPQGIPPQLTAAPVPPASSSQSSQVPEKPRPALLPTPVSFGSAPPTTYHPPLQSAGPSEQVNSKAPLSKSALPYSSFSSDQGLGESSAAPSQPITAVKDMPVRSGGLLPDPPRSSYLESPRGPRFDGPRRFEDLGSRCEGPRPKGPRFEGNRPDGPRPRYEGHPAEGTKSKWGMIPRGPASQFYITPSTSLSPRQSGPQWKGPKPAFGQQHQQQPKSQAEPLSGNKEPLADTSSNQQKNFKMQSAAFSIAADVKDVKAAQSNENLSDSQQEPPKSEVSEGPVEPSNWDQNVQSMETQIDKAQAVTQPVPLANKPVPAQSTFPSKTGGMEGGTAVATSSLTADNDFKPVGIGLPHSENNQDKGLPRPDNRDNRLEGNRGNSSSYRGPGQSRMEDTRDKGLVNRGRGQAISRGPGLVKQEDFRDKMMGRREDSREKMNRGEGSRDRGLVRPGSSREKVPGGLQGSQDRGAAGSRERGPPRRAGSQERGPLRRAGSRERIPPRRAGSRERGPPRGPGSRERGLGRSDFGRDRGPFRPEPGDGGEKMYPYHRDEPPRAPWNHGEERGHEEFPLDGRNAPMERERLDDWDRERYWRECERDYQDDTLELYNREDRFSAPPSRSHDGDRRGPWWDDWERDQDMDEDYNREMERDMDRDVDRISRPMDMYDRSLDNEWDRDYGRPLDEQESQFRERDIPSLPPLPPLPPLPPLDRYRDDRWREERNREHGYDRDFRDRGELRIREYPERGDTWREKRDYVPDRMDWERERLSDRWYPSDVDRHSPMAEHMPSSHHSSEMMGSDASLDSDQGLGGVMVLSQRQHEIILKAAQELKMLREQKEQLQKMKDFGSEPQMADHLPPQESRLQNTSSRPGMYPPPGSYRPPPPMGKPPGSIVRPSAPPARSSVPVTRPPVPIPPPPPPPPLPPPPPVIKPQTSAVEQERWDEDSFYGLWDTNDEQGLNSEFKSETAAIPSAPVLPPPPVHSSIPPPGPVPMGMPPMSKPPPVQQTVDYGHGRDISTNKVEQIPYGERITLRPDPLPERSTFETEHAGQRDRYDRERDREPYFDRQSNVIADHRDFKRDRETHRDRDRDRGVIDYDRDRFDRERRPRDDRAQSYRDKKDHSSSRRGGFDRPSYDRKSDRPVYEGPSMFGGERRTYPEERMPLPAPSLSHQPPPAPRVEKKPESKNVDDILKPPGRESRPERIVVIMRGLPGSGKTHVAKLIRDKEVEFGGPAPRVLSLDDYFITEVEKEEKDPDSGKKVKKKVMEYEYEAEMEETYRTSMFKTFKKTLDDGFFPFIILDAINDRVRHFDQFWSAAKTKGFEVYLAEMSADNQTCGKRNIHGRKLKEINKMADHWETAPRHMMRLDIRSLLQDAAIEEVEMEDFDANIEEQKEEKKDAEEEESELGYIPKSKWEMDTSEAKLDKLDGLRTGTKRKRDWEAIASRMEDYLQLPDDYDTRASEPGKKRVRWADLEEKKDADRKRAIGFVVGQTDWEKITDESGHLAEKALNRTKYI
inactive: lapatinib 0.031 | pictilisib -0.019 | crizotinib 0.064 | [1] 0.147 | duvelisib 0.009 | gandotinib -0.067 | tozasertib 0.017 | doramapimod -0.042 | bafetinib -0.09 | [2] -0.054 | nilotinib -0.023 | [3] -0.192 | dasatinib 0.018 | [5] 0.021 | quisinostat -0.015 | tipifarnib -0.011 | [6] 0.033 | [7] 0.041 | [8] -0.013
active: [4] -0.384

YDJC (UniProt A8MPS7)
inactive: lapatinib -0.003 | pictilisib -0.016 | crizotinib 0.022 | [1] -0.031 | duvelisib -0.044 | gandotinib 0.02 | tozasertib 0.022 | doramapimod 0.025 | bafetinib -0.017 | [2] -0.033 | nilotinib -0.027 | [3] 0.045 | dasatinib -0.1 | [4] -0.044 | [5] -0.02 | quisinostat -0.03 | tipifarnib -0.045 | [6] -0.001 | [7] 0.021 | [8] 0.074

ZFPM1 (UniProt Q8IX07)
inactive: lapatinib -0.003 | pictilisib -0.008 | crizotinib -0.135 | [1] 0.009 | duvelisib 0.001 | gandotinib -0.079 | tozasertib -0.118 | doramapimod 0.023 | bafetinib -0.077 | [2] -0.018 | nilotinib 0.036 | [3] -0.075 | dasatinib -0.087 | [4] 0.042 | [5] 0.095 | quisinostat -0.189 | tipifarnib 0.044 | [6] 0.034 | [7] -0.082 | [8] -0.018

WRNIP1 (UniProt Q96S55)
inactive: lapatinib -0.021 | pictilisib -0.043 | crizotinib 0 | [1] 0.054 | duvelisib 0.012 | gandotinib -0.047 | tozasertib 0.022 | doramapimod 0.001 | bafetinib -0.043 | [2] 0.045 | nilotinib -0.008 | [3] 0.002 | dasatinib -0.018 | [4] -0.05 | [5] 0.066 | quisinostat -0.035 | tipifarnib -0.02 | [6] 0.053 | [7] -0.008 | [8] -0.001

XPO1 (UniProt O14980)
Chain of UniProt O14980 (O14980 whole entry, looked up): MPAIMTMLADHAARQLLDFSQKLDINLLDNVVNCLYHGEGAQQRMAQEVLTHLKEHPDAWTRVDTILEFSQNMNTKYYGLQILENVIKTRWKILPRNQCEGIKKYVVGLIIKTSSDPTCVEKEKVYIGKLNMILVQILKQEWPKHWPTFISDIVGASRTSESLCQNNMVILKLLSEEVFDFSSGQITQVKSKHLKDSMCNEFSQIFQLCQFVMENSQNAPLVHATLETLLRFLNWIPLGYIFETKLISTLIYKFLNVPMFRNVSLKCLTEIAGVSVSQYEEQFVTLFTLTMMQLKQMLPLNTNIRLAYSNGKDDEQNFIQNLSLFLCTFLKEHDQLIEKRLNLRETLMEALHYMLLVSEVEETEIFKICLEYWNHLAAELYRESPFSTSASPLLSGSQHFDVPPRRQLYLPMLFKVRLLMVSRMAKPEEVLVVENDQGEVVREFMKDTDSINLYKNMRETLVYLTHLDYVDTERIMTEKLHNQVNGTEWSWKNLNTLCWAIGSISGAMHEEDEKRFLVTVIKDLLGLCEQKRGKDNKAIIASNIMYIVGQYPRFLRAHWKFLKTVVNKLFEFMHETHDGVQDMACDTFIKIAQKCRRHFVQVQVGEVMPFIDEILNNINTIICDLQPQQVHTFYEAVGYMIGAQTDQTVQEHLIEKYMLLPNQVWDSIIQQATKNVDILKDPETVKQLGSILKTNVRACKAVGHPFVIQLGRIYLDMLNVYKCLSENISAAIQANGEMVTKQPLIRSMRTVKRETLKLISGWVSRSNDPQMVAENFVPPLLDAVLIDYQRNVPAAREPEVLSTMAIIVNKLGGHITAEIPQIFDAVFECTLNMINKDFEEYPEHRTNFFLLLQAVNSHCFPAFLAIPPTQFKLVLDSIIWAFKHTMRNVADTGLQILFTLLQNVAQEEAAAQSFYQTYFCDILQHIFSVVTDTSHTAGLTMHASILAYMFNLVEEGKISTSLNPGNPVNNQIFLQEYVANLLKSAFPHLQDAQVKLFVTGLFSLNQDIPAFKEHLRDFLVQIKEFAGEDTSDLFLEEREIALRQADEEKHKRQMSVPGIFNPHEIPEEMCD
inactive: lapatinib -0.039 | pictilisib 0 | crizotinib -0.034 | [1] -0.037 | duvelisib -0.026 | gandotinib -0.043 | tozasertib 0.021 | doramapimod -0.001 | bafetinib -0.02 | [2] 0.07 | nilotinib 0.011 | [3] -0.011 | dasatinib -0.038 | [4] -0.014 | [5] 0.021 | quisinostat -0.007 | tipifarnib -0.009 | [6] 0.021 | [7] 0.011 | [8] 0.006
